From PubChem BioAssay (NCATS)
Inconclusive results are not listed. The source made the active and inactive calls. Calls come from the whole dose curve; as a rule, active = well fitted curve in the direction sought with a large enough effect; inconclusive = small, poorly fitted or top-dose-only effect, or another doubt; inactive = no such curve, though single readings can be large; an effect the other way counts as inactive or inconclusive.

What was measured:
[1] = molecular target: Rap guanine nucleotide exchange factor 3 (Homo sapiens) (UniProt O95398); assay: Confirmatory qHTS for antagonist of cAMP-regulated guanine nucleotide exchange factor 3 (EPAC1) (AID 1645880); note: nearly all actives have a fitted effect of over 55% in size; note: potency is the fitted concentration of half-maximal effect
Procedure, shortened: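 Released BODIPY-GDP fluoresces less than Rap1-bound BODIPY-GDP; the signal is followed at 480/540 nm at 5-min intervals over 30 min, after 5 min at room temperature. Reactions contain 100 nM EPAC1, 250 nM RAP1B-BODIPY-GDP and 50 uM GDP; results are normalized to ATA and DMSO.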

[2] = molecular target: Rap guanine nucleotide exchange factor 3 (Homo sapiens) (UniProt O95398); assay: Confirmatory qHTS for agonist of cAMP-regulated guanine nucleotide exchange factor 3 (EPAC1) (AID 1645881); note: nearly all actives have a fitted effect of over 75% in size; note: potency is the fitted concentration of half-maximal effect;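 for activation: EPAC1 catalysed release of BODIPY-GDP from Rap1B seen as fluorescence loss; 100% = effect of cAMP agonist control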
[3] = molecular target: Rap guanine nucleotide exchange factor 4 (Homo sapiens) (UniProt Q8WZA2); assay: Confirmatory qHTS for agonist of cAMP-regulated guanine nucleotide exchange factor 4 (EPAC2) (AID 1645884);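 note: nucleotide exchange releases bodipy-GDP from Rap1 and this lowers its fluorescence; nearly all actives have a fitted effect of over 65% in size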; note: potency is the fitted concentration of half-maximal effect; for activation: % is set by controls: 0 for no effect and ±100 for the full control effect
[4] = molecular target: Rap guanine nucleotide exchange factor 4 (Homo sapiens) (UniProt Q8WZA2); assay: Confirmatory qHTS for antagonist of cAMP-regulated guanine nucleotide exchange factor 4 (EPAC2) (AID 1645885); note: nearly all actives have a fitted effect of over 25% in size; note: potency is the fitted concentration of half-maximal effect; for activity change, negative = inhibition: % is set by controls: 0 for no effect and ±100 for the full control effect
[5] = molecular target: Rap guanine nucleotide exchange factor 3 (Homo sapiens) (UniProt O95398); assay: Counterscreen qHTS for antagonist of cAMP-regulated guanine nucleotide exchange factor 3 (EPAC1) (AID 1645888); note: % of control where 0% means no effect
Procedure, shortened: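 Rap1B-BODIPY-GDP 250 nM + GDP 50 uM; cpds 7-pt, final 9.74 nM–152 uM (activator mode) or from 7.32 nM upwards (inhibitor mode); RT; FI 480/540 nm at 5 and 30 min, then ± cAMP, reread.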

Sequence of Rap guanine nucleotide exchange factor 3 (Homo sapiens) (O95398 whole entry, looked up): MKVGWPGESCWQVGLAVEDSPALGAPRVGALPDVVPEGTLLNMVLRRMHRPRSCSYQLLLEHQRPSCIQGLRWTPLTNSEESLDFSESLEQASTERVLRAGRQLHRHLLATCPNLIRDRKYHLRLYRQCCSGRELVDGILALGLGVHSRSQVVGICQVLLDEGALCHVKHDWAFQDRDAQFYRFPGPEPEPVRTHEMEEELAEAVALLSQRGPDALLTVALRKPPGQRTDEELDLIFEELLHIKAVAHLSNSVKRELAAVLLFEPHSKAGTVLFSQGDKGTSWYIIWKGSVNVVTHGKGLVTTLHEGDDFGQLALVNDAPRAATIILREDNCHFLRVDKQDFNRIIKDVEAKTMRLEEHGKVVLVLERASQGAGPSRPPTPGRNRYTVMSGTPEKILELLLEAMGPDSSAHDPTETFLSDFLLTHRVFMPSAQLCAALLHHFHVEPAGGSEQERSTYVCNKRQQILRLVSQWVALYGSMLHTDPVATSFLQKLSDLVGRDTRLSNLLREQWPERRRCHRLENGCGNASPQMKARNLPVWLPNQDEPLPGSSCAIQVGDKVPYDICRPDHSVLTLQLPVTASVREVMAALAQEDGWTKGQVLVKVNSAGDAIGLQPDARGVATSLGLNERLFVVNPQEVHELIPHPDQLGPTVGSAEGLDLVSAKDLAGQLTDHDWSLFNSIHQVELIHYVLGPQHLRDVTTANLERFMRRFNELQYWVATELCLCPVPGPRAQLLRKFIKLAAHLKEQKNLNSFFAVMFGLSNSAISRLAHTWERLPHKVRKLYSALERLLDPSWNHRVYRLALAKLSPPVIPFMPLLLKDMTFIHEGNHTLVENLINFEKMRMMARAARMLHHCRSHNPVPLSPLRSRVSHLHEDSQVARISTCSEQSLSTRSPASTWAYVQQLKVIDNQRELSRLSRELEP
Sequence of Rap guanine nucleotide exchange factor 4 (Homo sapiens) (Q8WZA2 whole entry, looked up): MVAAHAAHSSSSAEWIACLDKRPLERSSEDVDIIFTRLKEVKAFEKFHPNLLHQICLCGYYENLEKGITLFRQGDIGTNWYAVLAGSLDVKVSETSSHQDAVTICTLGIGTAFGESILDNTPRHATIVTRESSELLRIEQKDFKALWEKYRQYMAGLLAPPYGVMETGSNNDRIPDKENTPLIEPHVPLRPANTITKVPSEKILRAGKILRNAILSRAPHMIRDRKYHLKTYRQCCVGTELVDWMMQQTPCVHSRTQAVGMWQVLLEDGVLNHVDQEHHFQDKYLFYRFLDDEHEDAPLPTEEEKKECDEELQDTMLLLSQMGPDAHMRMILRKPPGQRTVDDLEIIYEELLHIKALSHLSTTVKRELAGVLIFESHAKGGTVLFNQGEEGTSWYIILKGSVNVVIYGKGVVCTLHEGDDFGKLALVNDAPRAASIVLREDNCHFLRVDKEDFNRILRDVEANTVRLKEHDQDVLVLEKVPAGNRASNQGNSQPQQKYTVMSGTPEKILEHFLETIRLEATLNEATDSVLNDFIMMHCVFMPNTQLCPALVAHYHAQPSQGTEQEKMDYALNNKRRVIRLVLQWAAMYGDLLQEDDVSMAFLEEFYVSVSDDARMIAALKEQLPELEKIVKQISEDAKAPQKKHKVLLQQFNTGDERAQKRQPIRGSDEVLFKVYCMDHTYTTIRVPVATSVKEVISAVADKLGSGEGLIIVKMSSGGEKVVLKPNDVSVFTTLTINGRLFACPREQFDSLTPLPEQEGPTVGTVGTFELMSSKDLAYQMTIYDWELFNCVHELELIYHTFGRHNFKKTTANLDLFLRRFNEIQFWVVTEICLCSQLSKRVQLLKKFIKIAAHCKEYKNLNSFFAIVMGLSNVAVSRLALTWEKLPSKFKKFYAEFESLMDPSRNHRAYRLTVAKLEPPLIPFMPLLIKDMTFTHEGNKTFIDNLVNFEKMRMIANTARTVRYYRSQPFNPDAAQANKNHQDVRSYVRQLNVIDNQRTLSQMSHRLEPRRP

O=C1C(c2ccccc2)=[N+]([O-])c2ccccc21
inactive: Potency [1] | Potency [2] | Potency [3] | Potency [4] | Potency [5]

O=C(O)c1[nH]c2ccccc2c1C(c1cc(Cl)cc([N+](=O)[O-])c1O)c1c(C(=O)O)[nH]c2ccccc12
inactive: Potency [2] | Potency [3] | Potency [4] | Potency [5]
active: Potency [1] 37.9 µM

O=C(c1ccc2nc(N3CCOCC3)sc2c1)N1CCC(Cc2ccccc2)CC1
inactive: Potency [1] | Potency [2] | Potency [3] | Potency [4] | Potency [5]

Cc1cccc(-n2c(O)c(C=Nc3ccccc3O)c3ccccc3c2=O)n1
inactive: Potency [1] | Potency [2] | Potency [3] | Potency [4] | Potency [5]

OC(c1ccc(Cl)c(Cl)c1)c1ncc(-c2ccc(Cl)cc2)[nH]1 (stereo not given)
inactive: Potency [1] | Potency [2] | activation [3] -3.18% [at 17.1 µM, percent relative to cAMP agonist control] | Potency [4] | activity change, negative = inhibition [5] -2.17% [at 30.8 µM]

Cn1cc([C@]2(O)C(=O)Nc3ccccc32)c2ccccc21
inactive: Potency [1] | Potency [2] | activation [3] 0.506% [at 17.1 µM, percent relative to cAMP agonist control] | Potency [4] | activity change, negative = inhibition [5] -2.77% [at 30.8 µM]

Clc1ccc(NCc2nc3ccccc3n2CCOc2ccccc2)cc1
inactive: Potency [1] | Potency [2] | Potency [3] | outcome [4] inactive [at 12.7 µM] | Potency [5]

COC(=O)C1=NNCC12CC(=O)N(c1ccc(Br)cc1)C2=O (stereo not given)
inactive: Potency [1] | Potency [2] | Potency [3] | Potency [4] | Potency [5]

O=C(Cn1cc(SCc2ccc(Cl)cc2)c2ccccc21)N1CCCC1
inactive: Potency [1] | Potency [2] | Potency [3] | Potency [4] | Potency [5]

CCN(CC(=O)Nc1c(F)cccc1F)C(=O)CCc1nc2sc3c(c2c(=O)[nH]1)CCCC3
active: Potency [1] 75.7 µM
inactive: Potency [2] | Potency [3] | Potency [4] | Potency [5]

O=C(CCc1ccc(O)c(O)c1)N/N=C/c1cc2c(cc1[N+](=O)[O-])OCO2
inactive: Potency [2] | Potency [3] | Potency [4] | Potency [5]
active: Potency [1] 23.9 µM

Cc1ccc2c(c1)C(c1ccccc1)CC(=O)O2 (stereo not given)
inactive: Potency [1] | Potency [2] | Potency [3] | Potency [5]
active: Potency [4] 37.9 µM

Cc1ccc(NC(=O)c2ccc(S(=O)(=O)N3CCCCCC3)cc2)nc1
inactive: Potency [1] | Potency [2] | activation [3] 5.15% [at 17.1 µM, percent relative to cAMP agonist control] | Potency [4] | activity change, negative = inhibition [5] -5.55% [at 30.8 µM]

CC1CN(S(=O)(=O)c2cccc(C(=O)Nc3ccccc3N3CCOCC3)c2)CC(C)O1 (stereo not given)
inactive: Potency [1] | Potency [2] | activation [3] 3.24% [at 17.1 µM, percent relative to cAMP agonist control] | Potency [4] | activity change, negative = inhibition [5] -5.5% [at 30.8 µM]

Cc1c(C(=O)N2CCCCC2)oc2ccc(Br)cc12
inactive: Potency [1] | Potency [2] | Potency [3] | Potency [4] | Potency [5]

Cc1cc(C)c(-c2c(N)cc(Br)cc2Br)c(N)c1
inactive: Potency [1] | Potency [2] | Potency [3] | Potency [4] | Potency [5]

COc1ccc(/C=N/NC(=O)c2cccnc2)cc1CN1CCCc2ccccc21
inactive: Potency [1] | Potency [2] | Potency [3] | Potency [4] | Potency [5]

CCSc1nnc(NC(=O)C2CCN(S(=O)(=O)c3ccccc3C(F)(F)F)CC2)s1
inactive: Potency [1] | Potency [2] | Potency [3] | Potency [4] | Potency [5]

COc1cc(Nc2cc(C)nc3ncnn23)cc(OC)c1
inactive: Potency [1] | Potency [2] | Potency [3] | Potency [4] | Potency [5]

Cc1ccc(N2C(=O)c3ccccc3C2C(=O)c2ccc(O)cc2O)cc1 (stereo not given)
inactive: Potency [1] | Potency [2] | Potency [3] | Potency [4] | Potency [5]

CC(=O)NC(c1ccccc1)c1cc(Cl)c2cccnc2c1O (stereo not given)
inactive: Potency [1] | Potency [2] | Potency [3] | Potency [4] | Potency [5]

COc1ccc(OCc2nc3ccccc3n2Cc2ccccc2Cl)cc1
inactive: Potency [1] | Potency [2] | Potency [3] | Potency [4] | Potency [5]

CC(=C\c1ccccc1)/C=C1/SC(=S)N(CCCC(=O)O)C1=O
inactive: Potency [2] | Potency [3] | Potency [4] | Potency [5]
active: Potency [1] 84.9 µM

COc1ccccc1C(=O)Nc1ccccc1C(=O)OCc1cc(=O)n2c(C)csc2n1
inactive: Potency [1] | Potency [2] | Potency [3] | Potency [4] | Potency [5]

O=C(Nc1cccs1)Nc1ccccc1Cl
inactive: Potency [1] | Potency [2] | activation [3] 6.52% [at 17.1 µM, percent relative to cAMP agonist control] | Potency [4] | activity change, negative = inhibition [5] 6.73% [at 30.8 µM]

COCOCCn1cc(CN2CCS(=O)(=O)N(Cc3ccc(-c4ccc(C)cc4)cc3)C(CC(C)C)C2=O)nn1 (stereo not given)
inactive: Potency [1] | Potency [2] | activation [3] 9.16% [at 17.1 µM, percent relative to cAMP agonist control] | Potency [4] | activity change, negative = inhibition [5] 15.6% [at 30.8 µM]

CC(C)CN(C(=O)CC1OC(=O)c2ccccc21)c1c(N)n(Cc2ccccc2)c(=O)[nH]c1=O (stereo not given)
inactive: Potency [1] | Potency [2] | Potency [3] | Potency [4] | Potency [5]

Cc1ccnc(NS(=O)(=O)c2ccc(NC(=O)Cc3c(F)cccc3Cl)cc2)n1
inactive: Potency [1] | Potency [2] | Potency [3] | Potency [4] | Potency [5]

CCn1c(CSc2nc3ccccc3s2)nnc1SCC(=O)c1ccc(O)c(O)c1
inactive: Potency [1] | Potency [2] | Potency [3] | Potency [4] | Potency [5]

CC1CN(C(=O)CCC(=O)NCc2cccc(Cl)c2)c2ccccc2S1 (stereo not given)
inactive: Potency [1] | Potency [2] | Potency [3] | Potency [4] | Potency [5]

COC(=O)c1ccc2nc(-c3ccccc3)c(Cc3ccc(C)cc3)n2c1
inactive: Potency [1] | Potency [2] | Potency [3] | Potency [4] | Potency [5]

CCOc1cc(S(=O)(=O)N(CC)CC)ccc1Cl
inactive: Potency [1] | Potency [2] | activation [3] 7.51% [at 17.1 µM, percent relative to cAMP agonist control] | Potency [4] | activity change, negative = inhibition [5] -20.8% [at 30.8 µM]

Cc1cc(/C=N/NC(N)=S)c(O)c(/C=N/NC(N)=S)c1
inactive: Potency [1] | Potency [4] | Potency [5]
active: Potency [2] 44.7 µM | Potency [3] 50.1 µM

COc1ccc(-n2nnnc2SCC(=O)c2ccc(O)c(O)c2)cc1
active: Potency [1] 9.53 µM
inactive: Potency [2] | Potency [3] | Potency [4] | Potency [5]

COc1ccc(OC)c(Nc2nc3ccccc3nc2-n2nc(C)cc2C)c1
inactive: Potency [1] | Potency [2] | Potency [3] | Potency [4] | Potency [5]

Cc1ccc(S(=O)(=O)N2[C@@H](c3ccc(Br)cc3)C(C(=O)O)=CC[C@H]2c2ccc(C(C)C)cc2)cc1
inactive: Potency [2] | Potency [3] | Potency [4] | Potency [5]
active: Potency [1] 16.9 µM

COc1ccc(/C=N/Nc2ccc(C(=O)O)cc2)cc1Br
inactive: Potency [1] | Potency [2] | Potency [3] | Potency [4] | Potency [5]

CC(=O)Nc1ccc(NC(=O)CCC(=O)OCC(=O)c2ccc(C)c([N+](=O)[O-])c2)cc1
inactive: Potency [1] | Potency [2] | Potency [3] | Potency [4] | Potency [5]

Cc1ccc(NC(=O)C2CCN(S(=O)(=O)c3ccc4c(c3)OCCCO4)CC2)nc1
inactive: Potency [1] | Potency [2] | activation [3] 6.5% [at 17.1 µM, percent relative to cAMP agonist control] | Potency [4] | activity change, negative = inhibition [5] 13.4% [at 30.8 µM]

COc1cc(/C=C2/C(=O)NN(c3ccc(Cl)cc3)C2=O)ccc1OC(=O)c1ccco1
active: Potency [1] 47.8 µM
inactive: Potency [2] | Potency [3] | Potency [4] | Potency [5]

Cc1ccc(-c2sc(-c3ccccc3)nc2CC(=O)Nc2ccccc2F)cc1
inactive: Potency [1] | Potency [2] | Potency [3] | Potency [4] | Potency [5]

Cc1cccc(C(=O)Nc2cccc(C(=O)OCc3cc(=O)n4c5c(sc4n3)CCCC5)c2)c1
inactive: Potency [1] | Potency [2] | Potency [3] | Potency [4] | Potency [5]

CNC(=O)c1c(NC(=O)C2=COCCO2)sc(C)c1C
inactive: Potency [1] | Potency [2] | Potency [3] | Potency [4] | Potency [5]

CCN(CC)C(=S)Oc1c(Cl)cccc1Cl
inactive: Potency [1] | Potency [2] | activation [3] 7.01% [at 17.1 µM, percent relative to cAMP agonist control] | Potency [4] | activity change, negative = inhibition [5] -19.4% [at 30.8 µM]

CCNC(=O)C1(C)CCN(C(=O)c2ccc(C(=O)OC)cc2)C1 (stereo not given)
inactive: Potency [1] | Potency [2] | Potency [3] | Potency [4] | Potency [5]

CCOc1cc(/C=C2\C(=N)N3N=C(S(C)(=O)=O)SC3=NC2=O)ccc1OCCOc1cccc(OC)c1
inactive: Potency [2] | Potency [3] | Potency [4] | Potency [5]
active: Potency [1] 19 µM

CCCCN1C(=O)C(C(=O)OCc2ccccc2)CC2=C1CCCC2=O (stereo not given)
inactive: Potency [1] | Potency [2] | Potency [3] | Potency [4] | Potency [5]

Cc1cc(C)c(OCC(=O)Nc2ccccc2N2CCCCC2)c(C)c1
inactive: Potency [1] | Potency [2] | Potency [3] | Potency [4] | Potency [5]

COc1ccc(C(=O)NCC2(c3ccccc3)CCCC2)c(OC)c1
inactive: Potency [1] | Potency [2] | activation [3] -2.19% [at 17.1 µM, percent relative to cAMP agonist control] | Potency [4] | activity change, negative = inhibition [5] -13.7% [at 30.8 µM]

CNc1c(-n2cc(C(=O)OC)c(C(=O)OC)c2C(=O)OC)c(=O)n(C)c(=O)n1C
inactive: Potency [1] | Potency [2] | Potency [3] | Potency [4] | Potency [5]
